Measured values reported in PubChem BioAssay (NCATS).
Records with an inconclusive call do not appear. Unmarked numbers belong to inactive results. The source made the active and inactive calls. The call rests on the fitted dose curve; in most records, active means well fitted inhibition curve with a large enough effect; inconclusive means small, poorly fitted or top-dose-only effect; inactive means flat fitted curve, though single readings scatter.

system: astro; test: Drug repurposing screens with cells derived from glioblastoma tumor samples (AID 1345199); conditions: viability, ATP luminescence, 48 h; series mostly up to 45.9 µM; activity, negative = cell killing: at the top concentration; further: nearly all actives have a fitted effect of over 40% in size
Method in brief: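 Four patient lines of CD133+ GBM neurospheres were screened at several concentrations; hits were retested in those lines plus three slower-growing GBM lines, using 48-hour treatment and ATP-based viability.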
On the % scale 0 is the no-effect control and ±100 the full control effect; potency means the concentration at half of the fitted maximal effect.

Compound	activity, negative = cell killing	Potency
CCCCCCCCCCCCCCCCCC(=O)OCC(O)CO (centres undefined)	-8.12%	
O=C(N/N=C/c1ccccc1O)c1ccncc1	-11.4%	
CC1(C)O[C@@H]2C[C@H]3[C@@H]4C[C@H](F)C5=CC(=O)C=C[C@]5(C)[C@H]4[C@@H](O)C[C@]3(C)[C@]2(C(=O)CO)O1	-2% [at 21.2 µM]	
O=S1(=O)c2cccc3cccc(c23)N1CCCN1CCN(c2ccc(F)cc2)CC1	-22.9%	
CCN(CCCCOC(=O)c1ccc(OC)c(OC)c1)C(C)Cc1ccc(OC)cc1 (centres undefined)	-17% [at 21.2 µM]	
CC(C)=CCC1C(=O)N(c2ccccc2)N(c2ccccc2)C1=O	-16.3%	
CN1CCN(CCCN2c3ccccc3Sc3ccc(S(=O)(=O)N(C)C)cc32)CC1	-14.7% [at 21.2 µM]	
CCC(NC(C)C)C(O)c1ccc(O)c(O)c1 (centres undefined)	-19%	
COC(=O)[C@@H]1CC2=CC(=O)CC[C@]2(C)[C@@]23O[C@@H]2C[C@@]2(C)[C@@H](CC[C@@]24CCC(=O)O4)[C@H]13	-6.69%	
CCCCc1nc(Cl)c(CO)n1Cc1ccc(-c2ccccc2-c2nn[nH]n2)cc1	-7.04%	
CN1CCC(=C2c3ccccc3Sc3ccccc32)CC1		11.2 µM (active)
COCc1c(C(C)C)nc(C(C)C)c(/C=C/[C@@H](O)C[C@@H](O)CC(=O)O)c1-c1ccc(F)cc1		0.1 µM (active)
COc1c2occc2c(OC)c2c(=O)cc(C)oc12	-20.4% [at 21.2 µM]	
CCCCOc1ccc(C(=O)CCN2CCCCC2)cc1	-23.4% [at 21.2 µM]	
CCCCOc1cc(C(=O)NCCN(CC)CC)c2ccccc2n1	-18.7% [at 21.2 µM]	
Cc1ccc(Nc2c(F)cccc2Cl)c(CC(=O)O)c1	-15.6%	
CC(C)NC[C@@H](O)COc1cccc2ccccc12	-25.9%	

Compound	activity, negative = cell killing	Potency
CC(C)(CO)[C@@H](O)C(=O)NCCCO	-15.3%	
C#C[C@]1(O)CC[C@H]2[C@@H]3CCC4=CC(=O)CC[C@@H]4[C@H]3CC[C@@]21C	-14.7%	
CCOC(=O)[C@H](CCc1ccccc1)N[C@@H](C)C(=O)N1Cc2ccccc2C[C@H]1C(=O)O	-8.94%	
COC(=O)CCc1ccc(OCC(O)CNC(C)C)cc1 (centres undefined)	-12.5%	
CCN(CC)C(=O)N1CCN(C)CC1	-7.2% [at 21.2 µM]	
NC[C@H]1O[C@H](O[C@H]2[C@H](O[C@@H]3O[C@H](CO)[C@@H](O)[C@H]3O)C(O)[C@H](N)C[C@@H]2N)[C@H](N)[C@@H](O)[C@@H]1O (some centres undefined)	-5.53% [at 21.2 µM]	
CN(C)CC/C=C1\c2ccccc2Sc2ccc(Cl)cc21		22.4 µM (active)
Cc1ncc(CSSCc2cnc(C)c(O)c2CO)c(CO)c1O	-12.5%	
COc1ccc(CN2CCN(C(c3ccc(F)cc3)c3ccc(F)cc3)CC2)c(OC)c1OC		35.5 µM (active)
CC(C)C[C@H]1C(=O)N2CCC[C@H]2[C@]2(O)O[C@](NC(=O)[C@@H]3C=C4c5cccc6[nH]c(Br)c(c56)C[C@H]4N(C)C3)(C(C)C)C(=O)N12	-0.776%	
CC1(C)O[C@@H]2[C@@H](CO[C@@]3(COS(N)(=O)=O)OC(C)(C)O[C@@H]23)O1	-10.8%	
CC(C)COC(=O)c1ccc(N)cc1	-14.5%	
O=C1OCCN1/N=C/c1ccc([N+](=O)[O-])o1	-9.68%	
c1ccc(CNCCNCc2ccccc2)cc1	-18.2%	
C[C@@H](CN(C)C)CN1c2ccccc2Sc2ccccc21	-28.3% [at 21.2 µM]	
CN1CCN(C(c2ccccc2)c2ccccc2)CC1	-15.6% [at 21.2 µM]	
COc1cc(N)c(Cl)cc1C(=O)NC1CCN(CCCOc2ccc(F)cc2)CC1OC (centres undefined)	-17.2% [at 21.2 µM]	
